Read-out in assay [1]: X-box binding protein 1 (XBP1), XBP1 (gene 7494)
In words: LTEA_HepaRG_XBP1: Life Technologies and Expression Analysis (LTEA) Assay for X-box binding protein 1 (XBP1) using HepaRG (AID 2283540; active = hit-call score of the fitted dose curve at least 0.9, where 1 is the maximum; inactive = score below 0.9). The following applies: mRNA level, 48 h; actives raise or lower the signal. In short, it runs like this: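 Differentiated human HepaRG cells in serum-free induction medium were exposed in duplicate for 48 h to eight half-log concentrations up to 100 uM in 0.5% DMSO. XBP1 mRNA was quantified by qRT-PCR, normalised to ACTB, GAPDH and POLR2A, with bidirectional fitting against DMSO.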

A short description of assay [2]: LTEA_HepaRG_LDH_cytotoxicity: Cytotoxicity Assessment in the Life Technologies and Expression Analysis (LTEA) Assay (AID 2283563).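 For AC50: LDH activity released into spent culture medium as a marker of cell death.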 In short, it runs like this:
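Differentiated human HepaRG cells, plated 48 h beforehand, were switched to serum-free induction medium and exposed for 48 h to eight half-log concentrations (top 100 uM) in 0.5% DMSO. LDH was measured in spent medium; activity was fitted relative to DMSO vehicle.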

The nature of assay [3]: TOX21_p53_BLA_p2_viability: Viability Assessment in the Tox21 HCT-116 p53 Agonism Beta-lactamase Assay, Phase 2 (AID 2283591).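 Note: compound exposure lasted 16 h at 37 °C; actives lower the ATP signal meaning cytotoxicity.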 The gist of the method:
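HCT-116 p53-bla cells (4000/well) rested 5 h at 37C, then received compounds in DMSO (217-fold dilution) for 16 h at 37C, 5% CO2. After the CCF4 read, CellTiter-Glo was added; ATP luminescence was read after 30 min at room temperature.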

Assay [4] concerns the target Cellular tumor antigen p53 (Homo sapiens) (UniProt P04637). In words: TOX21_p53_BLA_p2_ratio: Tox21 HCT-116 p53 Agonism Beta-lactamase Assay, Ratio, Phase 2 (AID 2283592). In short, it runs like this: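 HCT116 cells carrying a p53-responsive beta-lactamase reporter were plated, incubated 5 h at 37C, then dosed with compounds in DMSO (217-fold dilution) for 16 h. CCF4-AM substrate was added for 2 h at room temperature; the 460/530 nm emission ratio gave gain-of-signal activity relative to DMSO.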

A short description of assay [5]: TOX21_p53_BLA_p3_viability: Viability Assessment in the Tox21 HCT-116 p53 Agonism Beta-lactamase Assay, Phase 3 (AID 2283593).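 Note: cells exposed to compound for 16 h before reading.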 In short, it runs like this: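 HCT-116 cells (4000/well) rested 5 h at 37C, then got DMSO compounds by pin tool (217-fold dilution) for 16 h at 37C, 5% CO2. After the bla read, CellTiter-Glo was added and luminescence read at 30 min, room temperature.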

The target of assay [6] is Cellular tumor antigen p53 (Homo sapiens) (UniProt P04637). The assay can be described thus: TOX21_p53_BLA_p3_ratio: Tox21 HCT-116 p53 Agonism Beta-lactamase Assay, Ratio, Phase 3 (AID 2283596). The gist of the method: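 HCT116 p53-bla cells (4000/well) given compound in DMSO (217-fold dilution) after 5 h, incubated 16 h at 37C. CCF4-AM substrate 2 h at room temperature; 460/530 nm emission ratio, gain fitted against DMSO.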
Sequence of Cellular tumor antigen p53 (Homo sapiens) (P04637 whole entry, looked up): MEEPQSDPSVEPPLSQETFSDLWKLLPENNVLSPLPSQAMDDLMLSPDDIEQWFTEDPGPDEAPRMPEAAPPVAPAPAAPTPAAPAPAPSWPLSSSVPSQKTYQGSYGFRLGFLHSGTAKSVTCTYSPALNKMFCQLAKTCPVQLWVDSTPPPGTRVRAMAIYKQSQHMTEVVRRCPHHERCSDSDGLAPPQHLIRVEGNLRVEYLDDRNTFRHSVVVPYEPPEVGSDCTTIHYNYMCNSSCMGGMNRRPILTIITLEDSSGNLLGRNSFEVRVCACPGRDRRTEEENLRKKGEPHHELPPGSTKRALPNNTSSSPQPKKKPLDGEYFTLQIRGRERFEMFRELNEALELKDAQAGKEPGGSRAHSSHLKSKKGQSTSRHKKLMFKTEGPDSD

A short description of assay [7]: TOX21_p53_BLA_p4_viability: Viability Assessment in the Tox21 HCT-116 p53 Agonism Beta-lactamase Assay, Phase 4 (AID 2283597).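 Note: hits lower the luminescence signal meaning cytotoxicity.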 In short, it runs like this:
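HCT116 p53-bla cells (4000/well) rested 5 h at 37C, then received compounds in DMSO (217-fold dilution) for 16 h at 37C, 5% CO2. CellTiter-Glo was added after the CCF4-AM read, and luminescence was read after 30 min at room temperature.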

Assay [8] addresses Cellular tumor antigen p53 (Homo sapiens) (UniProt P04637). In words: TOX21_p53_BLA_p5_ratio: Tox21 HCT-116 p53 Agonism Beta-lactamase Assay, Ratio, Phase 5 (AID 2283599). The gist of the method:
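HCT-116 cells carrying a p53-inducible beta-lactamase reporter were seeded at 4000 cells/well and dosed after 5 h with compound in DMSO (217-fold dilution). After 16 h at 37C, CCF4-AM substrate was added for 2 h, and the 460/530 nm emission ratio was scored as gain-of-signal versus DMSO.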

Assay [9] in a line: TOX21_p53_BLA_p5_viability: Viability Assessment in the Tox21 HCT-116 p53 Agonism Beta-lactamase Assay, Phase 5 (AID 2283600). The gist of the method: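 Cells were plated at 4000/well, rested 5 h at 37C, then given compounds in DMSO (217-fold dilution) for 16 h at 37C, 5% CO2. Following the CCF4-AM beta-lactamase read, CellTiter-Glo was added and luminescence was read after 30 min at room temperature.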

The target in assay [10] is Cellular tumor antigen p53 (Homo sapiens) (UniProt P04637). In words: TOX21_p53_BLA_p4_ratio: Tox21 HCT-116 p53 Agonism Beta-lactamase Assay, Ratio, Phase 4 (AID 2283601). The gist of the method: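 HCT116 cells carrying an inducible beta-lactamase reporter were plated at 4000 cells/well, rested 5 h, then exposed to compounds in DMSO (217-fold dilution) for 16 h at 37C. CCF4-AM substrate was loaded 2 h at room temperature; 460/530 nm emission ratio scored gain-of-signal versus DMSO.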

Assay [11] is described as follows: Tanguay_ZF_120hpf_MORT_legacy: (Legacy) Oregon State University Tanguay Lab 120 Hour Post-fertilization zebrafish Assay for Mortality (AID 2283633).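 For AC50: fitted as increase in binary mortality versus DMSO negative control.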 The gist of the method: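 Dechorionated Tropical 5D wild-type zebrafish embryos, one per well from 6 hpf, were statically exposed at 28C in the dark until 120 hpf (0.64% DMSO final). Mortality was scored as present/absent by brightfield microscopy, fitted positively versus DMSO.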

Assay [12] can be described thus: Tanguay_ZF_120hpf_YSE_legacy: (Legacy) Oregon State University Tanguay Lab 120 Hour Post-fertilization zebrafish Assay for Yolk Sac Edema (AID 2283634). In short, it runs like this: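 Tropical 5D wild-type embryos, dechorionated with pronase at 4 hpf, were exposed singly from 6 hpf to 120 hpf under static, sealed, dark conditions at 28C with 0.64% DMSO final. Yolk sac edema was scored present/absent by brightfield microscopy.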

Assay [13] can be described thus: Tanguay_ZF_120hpf_AXIS_legacy: (Legacy) Oregon State University Tanguay Lab 120 Hour Post-fertilization zebrafish Assay for Body Axis Malformation (AID 2283635).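 For AC50: potency for an increased fraction of larvae scored with body axis malformation.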 The gist of the method:
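Tropical 5D wild-type zebrafish embryos, dechorionated with pronase at 4 hpf, were placed singly in wells at 6 hpf and exposed statically to test chemical (0.64% DMSO final) at 28C until 120 hpf, then scored by brightfield for body axis defects.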

The nature of assay [14]: Tanguay_ZF_120hpf_EYE_legacy: (Legacy) Oregon State University Tanguay Lab 120 Hour Post-fertilization zebrafish Assay for Eye Malformation (AID 2283636).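 Note: binary presence or absence of eye malformation scored by brightfield in 120 hpf larvae.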 In short, it runs like this: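 Dechorionated wild-type Tropical 5D zebrafish embryos were exposed statically from 6 hpf, one per well, to 120 hpf at 28C in sealed, foil-covered plates with 0.64% DMSO. Eye malformation was scored present/absent by brightfield microscopy against DMSO controls.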

Assay [15] is described as follows: Tanguay_ZF_120hpf_JAW_legacy: (Legacy) Oregon State University Tanguay Lab 120 Hour Post-fertilization zebrafish Assay for Jaw Malformation (AID 2283638).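 For AC50: active means more embryos with jaw malformation than DMSO controls.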 The gist of the method: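 Tropical 5D wild-type embryos, dechorionated with pronase at 4 hpf, were placed singly per well at 6 hpf and statically exposed at 28C until 120 hpf (0.64% DMSO final). Jaw malformation scored as present/absent by brightfield microscopy at 120 hpf, analyzed relative to DMSO.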

A short description of assay [16]: Tanguay_ZF_120hpf_OTIC_legacy: (Legacy) Oregon State University Tanguay Lab 120 Hour Post-fertilization zebrafish Assay for Otic Vesicle Malformation (AID 2283639). The gist of the method: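 Embryos from 5D wild-type adults exposed in plates; DMSO 0.64% v/v final. Sealed, light-protected, 28C, static to 120 hpf. Otic vesicle malformation recorded as binary endpoint; gain-of-signal fitted vs DMSO.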

Assay [17] in a line: Tanguay_ZF_120hpf_PE_legacy: (Legacy) Oregon State University Tanguay Lab 120 Hour Post-fertilization zebrafish Assay for Pericardial Edema (AID 2283640).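 For AC50: potency for increased incidence of pericardial edema versus DMSO baseline.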 In short, it runs like this:
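Tropical 5D wild-type zebrafish embryos were exposed statically to 120 hpf at 28C, sealed and foil-covered, in 0.64% DMSO final. Pericardial edema was scored present/absent by brightfield microscopy; dead embryos were not scored.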

Assay [18] is described as follows: Tanguay_ZF_120hpf_BRAI_legacy: (Legacy) Oregon State University Tanguay Lab 120 Hour Post-fertilization zebrafish Assay for Brain Malformation (AID 2283641). The gist of the method: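 Tropical 5D wild-type zebrafish embryos were exposed statically in sealed, foil-covered plates at 28C until 120 hpf, with 0.64% (vol/vol) final DMSO. Brain malformation was scored present/absent by brightfield microscopy, relative to DMSO baseline.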

A short description of assay [19]: Tanguay_ZF_120hpf_SNOU_legacy: (Legacy) Oregon State University Tanguay Lab 120 Hour Post-fertilization zebrafish Assay for Snout Malformation (AID 2283637). In short, it runs like this: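 Tropical 5D wild-type zebrafish embryos, dechorionated with pronase at 4 hpf, were exposed singly from 6 hpf to 120 hpf statically at 28C in 0.64% DMSO. Snout malformation was scored present/absent by brightfield microscopy, fitted against DMSO.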

The nature of assay [20]: ATG_XTT_Cytotoxicity: Cytotoxicity Assessment in the Attagene TRANS-FACTORIAL HepG2 Assay (AID 2283584). In short, it runs like this: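 HepG2 human liver cells, transiently transfected with multiple GAL4-UAS reporter units, were dosed and read at 24 h by XTT as cell number. Loss of signal was fitted relative to DMSO negative control baseline.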

The record followed here is PubChem BioAssay (EPA / NIEHS).

Results filed as inconclusive are left out. Activity calls are given as the source filed them. Rule for the calls, unless noted: active = hit-call score of the fitted dose curve at least 0.9, where 1 is the maximum; inconclusive = response in the unintended direction; inactive = score below 0.9.

Usually AC50 stands for the midpoint of the concentration-response curve, whichever way the signal moves.

Regarding `Oc1ccccc1`, the outcome in assay [1], in assay [2], in assay [3], in assay [4], in assay [5] and in assay [6] was inactive. Besides, the result in assay [7], in [8], in [9], in assay [10], in [11] and in assay [12] was inactive. In addition, the outcome in [13], in assay [14], in [15], in [16], in [17] and in assay [18] was inactive.
On to `COc1ccc2cc(S(=O)(=O)N[C@H](CC(=O)N[C@H](Cc3ccc(CN4[C@H](C)CCC[C@@H]4C)cc3)C(=O)N(C)C(C)C)c3ccc4c(c3)OCO4)ccc2c1`, for which the call in assay [1], in [6], in assay [11], in assay [12], in assay [13] and in assay [14] was inactive. The molecule was classed as inactive in assay [19], in [15], in [17] and in assay [18]. For the same molecule, the concentration at half-maximal activity (AC50) in assay [2] was 20.7 µM (active); in [3], 74.2 µM (active); in assay [4], 70.3 µM (active); in assay [5], 84.8 µM (active); in assay [7], 60.6 µM (active); in assay [8], 71.9 µM (active). Moreover, the half-maximal activity concentration (AC50) in [9] was 56.7 µM (active); in [10], 72.1 µM (active).
With `COc1cc(C(=O)NC2CCN(C)CC2)ccc1Nc1ncc2c(n1)N(C1CCCC1)CC(F)(F)C(=O)N2C`, the AC50 in assay [1] is 10.8 µM (active); in assay [2], 16.5 µM (active); in [3] it was 47.4 µM (active); in [4] it was 0.00393 µM (active); in assay [5], 55.2 µM (active); in [6] it was 70.1 µM (active). Also, the AC50 was 42.9 µM (active) in assay [7]; 0.00396 µM (active) in assay [8]; 68.8 µM (active) in [9]; 0.00404 µM (active) in assay [10]; 24.4 µM (active) in assay [11]; 9.69 µM (active) in [13]. In addition, the concentration at half-maximal activity (AC50) in assay [14] is 10.1 µM (active); in assay [19], 10.1 µM (active); in assay [15], 34.6 µM (active); in [17] it was 35.6 µM (active); in assay [18], 12.3 µM (active). The call in [12] and in assay [16] was inactive.
For `c1ccc2n[nH]nc2c1`, the molecule was classed as inactive in [1], in assay [2], in [3], in assay [4], in assay [5] and in assay [6]. Further, the outcome in [7], in assay [8], in [9], in assay [10], in [12] and in assay [13] was inactive. For the same molecule, the call in [14], in assay [19], in assay [15], in assay [16], in assay [17] and in assay [18] was inactive.
For the molecule `O=C1c2ccccc2C(=O)N1CCc1noc(-c2ccc(CN3CCCCCC3)s2)n1`, the call in [1], in [2], in [20], in [3], in assay [4] and in assay [5] was inactive. Further, the outcome in assay [6], in assay [7], in assay [8], in assay [9], in assay [11] and in assay [12] was inactive. Further, the molecule was called inactive in assay [13], in assay [14], in assay [19], in [15], in assay [16] and in assay [17]. The call in assay [18] was inactive.
